Results: PubChem BioAssay AID1445 (SRMLSC, 2008)
The whole screen tested about 220,000 compounds, of which about 910 (0.41%) were called active. This is one part of a sample in which actives are shown more often than they occur.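 The calls were made as follows: active = primary inhibition above the hit cutoff, then over 50% inhibition at one or more dose response concentrations (cut at about 23% in these data, passing the limit was not always enough); inconclusive = conflicting primary data, or primary hits not chosen for dose response; inactive = low primary inhibition, or under 50% at every dose.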 Entries with a potency or affinity are not part of this list.

Molecular target: Aminopeptidase N (Plasmodium falciparum (isolate 3D7)) (UniProt O96935)
Test: P. falciparum M1AAP inhibitors, biochemical, fluorogenic H-Leu-NHMec substrate, 1536-well (AID 1445);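 also: plate controls were DMSO full reaction for no effect and no enzyme background for full effect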
Conditions: recombinant M1AAP, H-Leu-NHMec fluorogenic kinetic assay; at 30 µM, active compounds read high unless noted

Sequence of Aminopeptidase N (Plasmodium falciparum (isolate 3D7)) (O96935 whole entry, looked up): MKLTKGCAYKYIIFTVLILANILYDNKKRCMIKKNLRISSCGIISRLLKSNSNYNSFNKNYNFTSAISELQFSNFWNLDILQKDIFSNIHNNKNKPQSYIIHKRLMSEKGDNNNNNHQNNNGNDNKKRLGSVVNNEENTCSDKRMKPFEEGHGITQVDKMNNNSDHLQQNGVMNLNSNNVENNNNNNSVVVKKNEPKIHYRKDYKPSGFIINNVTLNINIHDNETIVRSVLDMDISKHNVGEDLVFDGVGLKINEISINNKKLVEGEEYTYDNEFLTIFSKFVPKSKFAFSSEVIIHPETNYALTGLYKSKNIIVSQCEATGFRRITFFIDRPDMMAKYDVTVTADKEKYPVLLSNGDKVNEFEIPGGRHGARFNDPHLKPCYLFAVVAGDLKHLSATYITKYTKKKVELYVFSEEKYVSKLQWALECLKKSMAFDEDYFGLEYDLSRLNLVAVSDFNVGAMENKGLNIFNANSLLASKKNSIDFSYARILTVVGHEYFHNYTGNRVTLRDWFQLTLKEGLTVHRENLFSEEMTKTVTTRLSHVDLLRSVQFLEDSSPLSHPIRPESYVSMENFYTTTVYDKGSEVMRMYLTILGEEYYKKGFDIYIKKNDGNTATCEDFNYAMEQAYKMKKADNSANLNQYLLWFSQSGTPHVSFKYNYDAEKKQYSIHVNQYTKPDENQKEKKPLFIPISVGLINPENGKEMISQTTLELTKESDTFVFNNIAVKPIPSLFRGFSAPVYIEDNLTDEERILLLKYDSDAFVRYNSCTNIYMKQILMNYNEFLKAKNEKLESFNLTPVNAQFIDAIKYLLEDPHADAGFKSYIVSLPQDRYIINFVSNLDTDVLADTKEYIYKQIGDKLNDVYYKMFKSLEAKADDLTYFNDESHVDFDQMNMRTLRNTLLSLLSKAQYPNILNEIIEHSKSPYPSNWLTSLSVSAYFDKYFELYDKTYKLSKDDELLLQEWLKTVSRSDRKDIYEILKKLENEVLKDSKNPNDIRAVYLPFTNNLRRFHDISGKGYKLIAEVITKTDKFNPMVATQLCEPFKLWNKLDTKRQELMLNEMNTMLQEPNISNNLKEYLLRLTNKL

inhibition, inactive:
COCC(=O)NC1CCCCCC1 2.18%
CCCN(CCC)c1ncnc2c1cnn2-c1ccc(OC)cc1 2.75%
CC(C)CCOCC(=O)Oc1ccccc1C(=O)O -2.22%
CC1=CC2=NC(=O)/C(=C/c3coc4ccc(Cl)cc4c3=O)C(=N)N2O1 7.94%
CCN(C1CCCCC1)S(=O)(=O)c1ccc(S(=O)(=O)N2CCN(CCC#N)CC2)cc1 -1.62%
Cc1oc(C)c2c(=O)ccc3c(c12)OC(N)=C(C#N)C3c1ccccc1 (stereo not given) 12.5%
O=C(COc1ncnc2ccccc12)N1CCN(S(=O)(=O)c2ccc(Cl)cc2)CC1 -2.49%
Cn1c(Cn2nnc(-c3ccccc3)n2)nnc1SCc1ccccc1Cl 0.85%
CC1(C)CC(=O)C(C=NCCN2CCN(C(=O)c3ccc(Br)cc3)CC2)=C(O)C1 2.26%
COc1ccc(/C=C2\SC(=S)N(N3CCOCC3)C2=O)c(OC)c1 1.37%
COc1cc(O)c(C(CC(=O)N2CCN(c3ccccc3)CC2)c2ccc(N(C)C)cc2)c(OC)c1 (stereo not given) 0.72%
CCn1c(NC(=O)c2ccccc2)c(-c2cccs2)c(=O)c2ccccc21 7.57%
CCOCCc1nnc(NC(=O)Cc2ccccc2)s1 7.8%
O=C(CCNC(=O)c1ccccc1Cl)Nc1ccc(S(=O)(=O)Nc2ncccn2)cc1 -2.53%
Cc1ccc(-c2cc(C(=O)O)n[nH]2)o1 5.31%
CC(=O)NN1C(=O)/C(=C\c2ccccc2)SC1=S 12.8%
O=C(CCc1nnc(Cc2c[nH]c3ccccc23)o1)NC(C1CC1)C1CC1 1.78%
COC(=O)c1sccc1NC(=O)CSCCc1ccccn1 4.36%
Clc1ccc(CN2C3=NCCN3c3ccccc32)cc1 7.94%
COc1cnn(Cc2ccccc2)c(=O)c1SCc1ccccc1 2.35%
CCN1C(=O)/C(=C2\SC(=S)N(CC3CCCO3)C2=O)c2ccccc21 (stereo not given) 2.68%
O=C(CSc1nnc(-c2cc3ccccc3cc2O)n1Cc1ccco1)N1CCc2ccccc2C1 10.2%
CC1=C(C(=O)Nc2ccccn2)C(c2cn(C)nc2C)C2=C(CCCC2=O)N1 (stereo not given) 9.42%
CC1=CC2=NC(=O)CC(C)(C(=O)N(CC(=O)NC(C)C)C3CCCC3)N2C=C1 (stereo not given) 1.08%
O=C(CCCO)CCCCCCCCC[C@H]1N[C@H](CO)[C@@H](O)[C@@H]1O 7.45%
CCOC(=O)Cc1nnc(NC(=O)CSc2nnc3c4ccccc4n(C(C)C)c3n2)s1 10.5%
CSc1nnnn1-c1ccc(C(=O)O)cc1 5.73%
Cc1ccc(S(=O)(=O)Oc2ccccc2/C=N/NC(=O)c2nn(C)cc2[N+](=O)[O-])cc1 9.1%
CCOc1ccc(OCCCC(=O)NC2=NCCS2)cc1 -1.08%
CC(=O)COC(=O)C1CC(=O)N(c2ccc(C)c(C)c2)C1 (stereo not given) 3.99%
COc1cccc(/C=N/Nc2ncnc3scc(-c4ccccc4)c23)c1O 2.95%
COc1cc(/C=N/Nc2nc3ccccc3s2)cc([N+](=O)[O-])c1O 32.1%
Nn1c(SCC(=O)NC2CCCCC2)nnc1-c1ccccc1 3.83%
Cc1cccc(NC(=O)CCCN2C(=O)c3ccccc3C2=O)n1 -6.68%
N=c1c(C(=O)NCc2ccco2)cc2c(=O)n3ccccc3nc2n1Cc1ccccc1 11.6%
C/C(=N/OCO/N=C(\C)c1ccccc1F)c1ccccc1F 1.08%
COC(=O)c1cc(NS(=O)(=O)c2ccc3c(c2)CCC(=O)N3)cc(C(=O)OC)c1 8.87%
Cc1ccccc1C(=O)N1CCN(c2ccc(NC(=O)c3cccnc3)cc2)CC1 1.42%
O=C(CN1CCN(c2ccccc2)CC1)Nc1nnc(-c2ccccc2)s1 -5.83%
O=C(NCCc1ccc(Cl)cc1)C1CCN(S(=O)(=O)c2ccc(Br)s2)CC1 4.81%
O=C(c1cccc(Oc2c(Cl)cccc2[N+](=O)[O-])c1)N1CCCCC1 4.82%
O=C(NN1C(=O)/C(=C/c2cccs2)SC1=S)c1ccccc1 7.49%
CCCOC(=O)c1ccc(Cl)c(NC(=O)c2cccnc2)c1 8.87%
Cc1cc(NS(=O)(=O)c2ccc(NC(=O)CSc3nc4sc(C(=O)O)c(C)c4c(=O)[nH]3)cc2)no1 16.3%
O=C1CC(N(Cc2ccc3c(c2)OCO3)C(=O)Nc2ccc(F)cc2)C(=O)N1c1ccccc1 (stereo not given) 20.8%
Cn1c(=O)[nH]c(=O)c2c1nc(N1CCCCC1)n2C/C=N/NC(=O)c1cc(Br)ccc1O 20.9%
Cc1c(C(c2ccccc2O)c2c(C)n(C)n(-c3ccccc3)c2=O)c(=O)n(-c2ccccc2)n1C -0.33%
O=C(Nc1ccc(Cl)cc1)c1ccc(-n2cccn2)c([N+](=O)[O-])c1 0.77%
Cc1c(C)c2cc(Cl)c(O)c(CN3CCCCC3)c2oc1=O 36%
COc1cc(Cl)c(C)cc1NC(=O)c1ccc2c(SCC(=O)O)c3c(nc2c1)CCCC3 39.2%
NC(=O)c1c(NC(=O)COC(=O)c2ccc(S(=O)(=O)Nc3ccccc3)cc2)sc2c1CCCC2 6.65%
Cc1ccc(CN2C(=O)N/C(=C\c3cccn3-c3cccc(C(=O)O)c3)C2=O)cc1 11.9%
CCOC(=O)CN(C(=O)CNC(=O)c1ccco1)C(C(=O)NC1CCCCC1)c1cccs1 (stereo not given) 2.4%
O=C(NCc1cccs1)C1CCCN(S(=O)(=O)c2cccc3cccnc23)C1 (stereo not given) 21.9%
C[N+]1(CC(=O)OC2CCCCCCCCCCC2)CCCC1 32.9%
Cc1ccc(NC(=O)c2ccccc2NS(=O)(=O)c2ccc(F)cc2)cc1S(=O)(=O)N1CCCCC1 14.4%
NC(=O)CSc1nc2scc(-c3ccco3)c2c(=O)n1-c1ccccc1 18%
COC(=O)c1cc(C(=O)NCCN2C(=O)S/C(=C\c3cccs3)C2=O)cc([N+](=O)[O-])c1 9.47%
O=C(Nc1ccccn1)c1cccs1 3.97%
Cc1ccc(Cc2cc(C)n[nH]c2=O)cc1 9.53%
